Reference: PubChem BioAssay AID1347416 (National Center for Advancing Translational Sciences (NCATS), 2020)
The campaign covered roughly 4,100 compounds. About 1,600 (39%) were called active. Inconclusive results (about 25%) are left out. Calls follow the shape of the dose curve; as a rule, active = well fitted inhibition curve with a large enough effect; inconclusive = small, poorly fitted or top-dose-only effect; inactive = no such curve, though single readings can be large or run the other way. The list shows a part of the results.

Test: qHTS Validation assay for Inhibitors of Plasmodium falciparum Dd2 growth in vitro; also: nearly all actives have a fitted effect of over 70% in size
Details: P. falciparum Dd2 in RBCs, SYBR Green growth, 72 h; series mostly up to 28.7 µM; activity change, negative = inhibition: at the top concentration
How it was run: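 P. falciparum Dd2-infected red blood cells (2.5% hematocrit, 0.3% parasitemia) grown 72 h at 37 °C under 5% O2 with compounds in a titration, 29 uM to 0.5 nM final. Growth read as SYBR Green-1 fluorescence after ~16 h lysis; artesunate 300 nM as positive control.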
% is scaled to controls: 0 for no effect and ±100 for the full control effect; potency is read from the fitted curve at half-maximal effect.

Activity change, negative = inhibition, inactive:
CC(C)CN1C(=O)c2cccn2CC1C(=O)O (stereo not drawn) 31.9%
CCc1cc(CN(C)C(=O)c2cc(COc3ccccc3F)[nH]n2)on1 29.2%
COc1ccc(CNc2ncnc3c2cnn3-c2ccc(C)c(C)c2)cc1 38.6%
O=C(O)c1cccc(C2CCCN(C(=O)c3ccccc3-n3cccn3)C2)c1 (stereo not drawn) 70.7%
CNS(=O)(=O)c1cn(CC(=O)N2CCN(c3ccc(C(C)=O)cc3)CC2)cc1S(=O)(=O)NC 41.4%
CN1C(=O)[C@H]2CN(Cc3ccc(C#N)cc3)C[C@H]2C1=O 14.4%
COc1ccc(C(=O)N2CCC(C3CCN(S(C)(=O)=O)CC3)C2)c(OC)n1 (stereo not drawn) 4.48%
CC(C)(C)c1ccc(N2C(=O)CSC2c2cccnc2)cc1 (stereo not drawn) -11.4%
O=C(c1ccsc1)N1CCCCCC1c1nc(-c2cccnc2)no1 (stereo not drawn) 9.04%
CCOc1ccc(CC(=O)N2CCC[C@H]2c2nc(-c3ccc(C)cc3)no2)cc1 22.8%
CCOC(=O)c1ccc(NC(=O)c2ccco2)cc1 -29.1%
Cc1cc2nc(/C=C/c3nc4cc(C)c(C)cc4[nH]3)[nH]c2cc1C -9.37%
O=C1Nc2ccccc2CN(CC2CC2)C12CCNCC2 1.97%
CCCNc1c(NC(=O)COc2ccc(Cl)cc2)c(=O)oc2ccccc12 -24.5%
COc1ccc(CNC(=O)N[C@@H]2CN(c3ccncn3)C[C@H]2CN(C)C)cc1 20.7%
CCC(=O)N1CCc2cc(S(=O)(=O)CCC(=O)NCc3ccc(OC)cc3)ccc21 26.3%
CC(=O)c1cccc(NS(=O)(=O)c2cc(-c3cnc(C4CC4)o3)ccc2C)c1 8.42%
CCCn1ccc2sc(C)c(C(=O)O)c2c1=O 8.71%
Cc1cccc(CCNC(=O)CCS(=O)(=O)c2cc3c(cc2Cl)NC(=O)CO3)c1 22.2%
Cc1ccc(S(=O)(=O)N(C)CC2CCOCC2)c(C)c1 48.2%
CCN(Cc1nc2ccccc2n1C)c1ccccc1 6.82%
COC(=O)COc1ccc(-c2nccc(-c3ccccn3)n2)cc1 40%
COc1ccc(C2Cn3nnc(C(=O)NCc4ccc(F)cc4Cl)c3CO2)cc1 (stereo not drawn) -9.54%
CN(C1CCc2nn(CC3CC3)c(=O)n2CC1)S(=O)(=O)c1cccs1 (stereo not drawn) 9.65%
CCCCOc1cccc(C(=O)N(Cc2ccc(Br)o2)C2CCS(=O)(=O)C2)c1 (stereo not drawn) 0%
COc1ccccc1C(=O)NCCn1ccn2nc(-c3cc(C)ccc3C)cc2c1=O -2.98%
COc1ccc(-c2cc3c(=O)n(CCNC(=O)c4ccc(OC)nc4)ccn3n2)cc1 -14.6%
COc1ccc(CN2CCC3(CC(c4ccc(OC)cc4)=NO3)C2)cc1 (stereo not drawn) 8.93%
Cn1cccc1C(=O)N1CC[C@H](NC(=O)Nc2ccc(F)cc2F)[C@H]1C(=O)N[C@H](Cc1ccccc1)C(N)=O 35.9%
CC(C(=O)N1CCc2ccccc21)N1CCc2ccccc2C1 (stereo not drawn) -5.58%
CN(C)c1ccc(-c2ccnc(N[C@H]3CO[C@H]4[C@@H]3OC[C@@H]4NC(=O)NCc3ccccc3)n2)cc1 0.409%
Cc1ccc(S(=O)(=O)NCc2nc3nc(C)cc(C)n3n2)c(C)c1 12.5%
COc1nc2c(cc1CNC(=O)C(C)(C)OC)C(=O)N(CCc1ccccn1)C2 42.1%

Potency, active:
CCOC(=O)c1c(CN(C)C)n(-c2ccc(C)cc2)c2cc(Br)c(O)cc12 4.22 µM
Cc1ccc(NC(=O)c2cnc(-c3ccccc3)nc2-c2ccncc2)c(Br)c1 9.44 µM
CCOC(=O)c1ccccc1NC(=O)C(C)Oc1ccccc1 (stereo not drawn) 10.6 µM
CC(=O)N1CCc2cc(Br)cc(S(=O)(=O)N3CCCCCC3)c21 5.31 µM
CC(C)c1ccccc1Oc1c(C(F)(F)F)oc2c(CN3CCN(C)CC3)c(O)ccc2c1=O 0.668 µM
Oc1ccc(Nc2ccnc3cc(Cl)ccc23)cc1 1.68 µM
CC(C)c1nc2c(c(-c3ccc(O)cc3)n1)CCN(Cc1ccc(C(F)(F)F)cc1)CC2 5.31 µM
N=c1c2c(n(Cc3ccccc3)c3c1CCC3)CCC2 4.22 µM
CC(=O)Nc1ccc(CN2CCc3nc(C(C)C)nc(-c4ccc(Cl)cc4)c3CC2)cc1 2.66 µM
Cc1ncc(CN2CCC(C(=O)Nc3ccc(-n4cccn4)cc3)CC2)s1 4.73 µM
Cc1cc(NC(=O)CN2CCN(c3ccc(O)cc3)CC2)no1 4.73 µM
CC1=C[C@@H](CN2CCC(C)CC2)[C@H](C(C)C)C[C@H]1Cc1nnc(-c2cccnc2)o1 15.3 µM
Cc1ccc(CSC2=Nc3ccccc3C3=NC(CC(=O)NCc4ccco4)C(=O)N23)cc1 (stereo not drawn) 6.68 µM
CN(Cc1ccccc1)Cc1cc(C[C@@H]2CC[C@H](O)[C@@H](CNCc3ccccc3)O2)no1 4.73 µM
CN1CCN(C(=O)c2ccc3c(c2)N(Cc2c(F)cccc2Cl)C(=O)c2ccccc2S3)CC1 0.0596 µM
C#CCN(C)C(=O)C[C@@H]1c2nc(NC(=O)c3ccc(OC)cc3)sc2C[C@@H]2[C@](C)(CO)[C@H](O)CC[C@]21C 2.66 µM
COc1ccc(C(=O)Nc2nc3c(s2)C[C@@H]2[C@](C)(CO)[C@H](O)CC[C@@]2(C)[C@@H]3CC(=O)NCc2ccco2)cc1 2.66 µM
COc1ccc(N2CCN(c3cc(C4CC(N)C4)nc(N)n3)CC2(C)C)cc1 (stereo not drawn) 2.99 µM
CC1CCc2cc(F)ccc2N1C(=O)CSc1nnc2c(n1)[nH]c1ccc(F)cc12 (stereo not drawn) 8.41 µM
Nc1nc(N)c2cc(Sc3ccc4ccccc4c3)ccc2n1 1.33 µM
COc1cc(=O)n2c(c1C(=O)Nc1ccc(N(C)C)cc1)CCCC2 10.6 µM
CCC(=O)N/C(N)=N/c1nc(C)c2cc(C)c(C)cc2n1 9.44 µM
COCCNc1cc(N2CCN(C3CCCCC3)CC2)c2noc3c2c1C(=O)c1ccccc1-3 15 µM
CCCCn1c(N)c(N(CC(C)C)C(=O)c2cc(-c3ccc(OC)c(OC)c3)nc3ccccc23)c(=O)[nH]c1=O 11.9 µM
Cc1ccc(C)c(-n2c(-c3ccc(Br)cc3)csc2=NC(=O)c2ccccc2F)c1 4.73 µM
